What was measured:
Experiment in all cases: PBM binding z-score (relative to random genomic background probes); higher = stronger binding; sequences stand for … in GC…GCGATTGACAGCGTAGAATGAAGG
[1] = system: FXR:RXRa (NR concentration 270 nM, RXRa partner concentration 90 nM)
Summary of the method: (§1)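 Probes were double-stranded and carried 34-nt variable regions with direct-repeat seeds, single-nucleotide variants, half-site ablations and random human genomic background sequences, printed on custom Agilent 4×180K protein-binding microarrays. Arrays were incubated 1 h with ligand-free nuclear receptor dimers in PBS pH 7.4, 2% milk, 0.02% Triton X-100, 1 mM DTT, 0.2 mg/mL BSA and 0.4 mg/ml salmon testes DNA. Antibodies against each partner (one per run) detected binding, and scanned fluorescence was regression-normalized. Binding z-scores use the random background probes as reference.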

[2] = system: LXRa:RXRa (NR concentration 270 nM, RXRa partner concentration 90 nM)
Summary of the method: as §1

[3] = system: LXRa homodimer (NR concentration 270 nM)
Summary of the method: as §1

[4] = system: LXRb:RXRa (NR concentration 270 nM, RXRa partner concentration 90 nM)
Summary of the method: as §1

[5] = system: LXRb homodimer (NR concentration 270 nM)
Summary of the method: as §1

[6] = system: PPARa:RXRa (NR concentration 270 nM, RXRa partner concentration 90 nM)
Summary of the method: as §1

[7] = system: PPARg:RXRa (NR concentration 180 nM, RXRa partner concentration 90 nM)
Summary of the method: as §1

[8] = system: PPARg:RXRa 270nM:90nM, anti-RXR (NR concentration 270 nM, RXRa partner concentration 90 nM)
Summary of the method: as §1

[9] = system: PPARg:RXRa 30nM:10nM, anti-RXR (NR concentration 30 nM, RXRa partner concentration 10 nM)
Summary of the method: as §1

[10] = system: PPARg:RXRa 90nM:30nM, anti-RXR (NR concentration 90 nM, RXRa partner concentration 30 nM)
Summary of the method: as §1

[11] = system: PPARg:RXRa DBDmut IVT, anti-RXR (DBD mutation: RXRa K156A/R161A, NR concentration 270 nM, RXRa partner concentration 90 nM)
Summary of the method: as §1

[12] = system: PPARg:RXRa IVT, anti-PPARg (NR concentration 270 nM, RXRa partner concentration 90 nM)
Summary of the method: as §1

[13] = system: PPARg DBDmut:RXRa IVT, anti-PPARg (DBD mutation: PPARg1 K132A/R137A, NR concentration 270 nM, RXRa partner concentration 90 nM)
Summary of the method: as §1

[14] = system: PPARg DBDmut IVT, anti-PPARg (DBD mutation: PPARg1 K132A/R137A, NR concentration 270 nM)
Summary of the method: as §1

[15] = system: PPARg homodimer (NR concentration 180 nM)
Summary of the method: as §1

[16] = system: PXR:RXRa (NR concentration 270 nM, RXRa partner concentration 90 nM)
Summary of the method: as §1

[17] = system: PXR homodimer (NR concentration 270 nM)
Summary of the method: as §1

[18] = system: RARa:RXR (NR concentration 270 nM, RXRa partner concentration 90 nM)
Summary of the method: as §1

[19] = system: RARa homodimer (NR concentration 270 nM)
Summary of the method: as §1

[20] = system: RARb:RXRa (NR concentration 270 nM, RXRa partner concentration 90 nM)
Summary of the method: as §1

Sequence	PBM binding z-score [1]	PBM binding z-score [2]	PBM binding z-score [3]	PBM binding z-score [4]	PBM binding z-score [5]	PBM binding z-score [6]	PBM binding z-score [7]	PBM binding z-score [8]	PBM binding z-score [9]	PBM binding z-score [10]	PBM binding z-score [11]	PBM binding z-score [12]	PBM binding z-score [13]	PBM binding z-score [14]	PBM binding z-score [15]	PBM binding z-score [16]	PBM binding z-score [17]	PBM binding z-score [18]	PBM binding z-score [19]	PBM binding z-score [20]
ACCGACAGGTGATGAAGGTAACTCAGGCTATCAT	-0.0834	-0.243	-0.257	-0.498	-0.393	0.179	0.492	-0.102	-0.173	-0.00846	0.339	0.157	0.484	0.654	0.0692	-0.165	-0.395	0.291	0.18	0.0834
ACTAGTTGGGCAGCTGAGGTCACACACAATTCGG	2.42	2.48	1.5	2.74	0.155	3.31	1.34	1.8	0.192	1.26	1.04	1.73	0.77	0.164	2.17	4.46	1.48	4.23	0.707	3.05
GCGGCTGGGGCATCAGCAGGTTACCATAACTTAA	-0.5	-0.215	-0.622	0.239	-0.602	0.602	-0.0151	-0.415	-0.593	-0.53	-0.444	0.118	-1.33	-0.84	0.149	0.178	-0.595	0.635	-0.988	0.966
ATCGAAAGGTCGAAGGTGTGTATACCCACCCGAA	3.46	3.02	0.143	2.37	0.416	4.08	2.6	3.32	1.5	2.35	-0.369	1.67	0.695	0.274	1.64	2.3	0.219	3.33	0.296	3.52
ATCGAAAGGTCGTGAGGTGAGTATGCAGAAAGGC	5.14	4.02	0.302	2.91	0.303	5.19	3.67	4.56	1.24	3.19	0.289	2.19	1.46	1.35	1.5	2.98	-0.0975	4.43	0.592	4.01
GCAGACAGGTGAAACGCAGGTAACTCAAGGTGGC	-0.175	0.4	-0.42	-0.165	-1.28	0.892	0.604	-0.0904	-0.0664	-0.118	1.07	0.401	-0.233	-0.299	-0.279	-0.0534	-0.612	0.593	-0.358	0.608
CCTAGTTGGTCAGAAGGTCACACACCGGATATGA	3.53	3.45	1.87	3.36	1.07	4.17	2.81	4.25	1.8	3.82	1.63	2.85	1.32	0.414	4.39	3.98	1.29	4.56	3.08	3.85
